The full ranking holds about 35,000 sequences; the median of “fluorescence intensity (a.u.)” is about 10,000, and the highest 2% start at about 52,000. The sample as a whole holds a higher share of the highest values than the screen did.
These sequences were tested against T1, OsWOX13 (Oryza sativa, UniProt Q5QMM3 1-267) (assay: protein-binding microarray (RPBM); PBS, 2% BSA, 51.3 ng/ul salmon testes DNA, 50 uM zinc acetate, 200 nM TF, 25 C, 1 h; high values mean tight binding). Details: protein: recombinant; tags: N-terminal polyhistidine and DsRed monomer fusion (pET32a); label: CyDye5-dUTP incorporated in the synthesized complementary strand; 3' TTTTT single-stranded linker to array surface; dsDNA, one strand shown.
T1 sequence: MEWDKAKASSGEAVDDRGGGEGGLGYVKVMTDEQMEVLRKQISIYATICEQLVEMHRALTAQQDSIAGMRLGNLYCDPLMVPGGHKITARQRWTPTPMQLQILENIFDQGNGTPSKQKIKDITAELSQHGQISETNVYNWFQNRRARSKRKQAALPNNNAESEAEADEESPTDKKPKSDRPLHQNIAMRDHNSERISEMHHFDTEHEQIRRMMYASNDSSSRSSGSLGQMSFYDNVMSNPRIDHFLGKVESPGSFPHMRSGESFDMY
Outline: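 Ni–NTA purification followed expression in E. coli BL21-CodonPlus of transcription factors fused N-terminally to a polyhistidine tag and DsRed. At 200 nM in PBS with 2% BSA, salmon testes DNA and 50 µM zinc acetate, the protein was incubated for 1 h at 25 °C with a custom Agilent array that had been primer-extended with Cy5-dUTP and blocked with 2% BSA. After washing, the array was read on an Axon 4000B scanner. The binding signal is per-feature fluorescence intensity in arbitrary units.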

Compared with “GAGTACAGATGAAATTTGTAGAAATTGGAATGGTCATGTACGGAGTCACCTAGTGCAG”, “GGCAAATTGTCAAGGTTAACCGTAAATCTACAGTGCCAATCGGAGTCACCTAGTGCAG” is higher in binding signal: 3810 fluorescence intensity (a.u.) for the first, 15500 fluorescence intensity (a.u.) for the second.

Going from “TCTTCACATGAATGATGAAATTGCTAGTAGCATGTCTTCACGGAGTCACCTAGTGCAG” to “CAGTGGATGATTAATATTGATTAATTATTATAATTGTTTTCGGAGTCACCTAGTGCAG”, the binding signal rises from 3410 fluorescence intensity (a.u.) to 39500 fluorescence intensity (a.u.).

First: ACATTCCAAAATTTGACCAAATTTGTTCACTCGTTGACTGCGGAGTCACCTAGTGCAG
Second: GGAGTTGATTGATGGACCTAGAATTGGTTGAGATCCTCAGCGGAGTCACCTAGTGCAG
The binding signal of the first is lower: 3660 fluorescence intensity (a.u.) for the first, 63700 fluorescence intensity (a.u.) for the second.

Compared with “CAGAATTGAGAGTTCACATATCCTCAGTGGTCAGAGTTCACGGAGTCACCTAGTGCAG”, “TGATTAAAATTGACATTAAAATTATAGTTTTGTGATGACTCGGAGTCACCTAGTGCAG” is higher in binding signal: 6100 fluorescence intensity (a.u.) for the first, 19100 fluorescence intensity (a.u.) for the second.

Going from “GATTTAAATTAGATGGAAGGTTGAGAATTAAGCTGATCCTCGGAGTCACCTAGTGCAG” to “AAATTAAATTTTATTTGTTGAAAATAATATCATTGGATTGCGGAGTCACCTAGTGCAG”, the binding signal falls from 13600 fluorescence intensity (a.u.) to 6020 fluorescence intensity (a.u.).

Going from “AATTGATTGGACTCCACCAACATTAAAATAGTTGTTGATGCGGAGTCACCTAGTGCAG” to “ACTTGTTGAAAATTGATTGCTTTGTTGTTGTAGTGTTTACCGGAGTCACCTAGTGCAG”, the binding signal falls from 56400 fluorescence intensity (a.u.) to 23600 fluorescence intensity (a.u.).

Compared with “TTATATTAATTGATGGTCATTATTGTTGGAGATTATATTGCGGAGTCACCTAGTGCAG”, “CGTCTACCGTGATTGTTTCGATACAATTGTGTGCAAGTTACGGAGTCACCTAGTGCAG” is lower in binding signal: 60800 fluorescence intensity (a.u.) for the first, 21200 fluorescence intensity (a.u.) for the second.

Compared with “TTCGATTGATTGATAGTTGATTGTGTGTTTACAATTGAACCGGAGTCACCTAGTGCAG”, “CAGTTTTGGTTAATTAAGTAAATAATTGTCCTCAGAAAGTCGGAGTCACCTAGTGCAG” is lower in binding signal: 52600 fluorescence intensity (a.u.) for the first, 15100 fluorescence intensity (a.u.) for the second.

First: CATAAATTTTCCGTGCCAACTTTGATCATCCGTTTTATTTCGGAGTCACCTAGTGCAG
Second: CTATACAACAAATCATTAATTAGGCTCAAAAGAAAGAAAGCGGAGTCACCTAGTGCAG
The binding signal of the first is lower: 5660 fluorescence intensity (a.u.) for the first, 11100 fluorescence intensity (a.u.) for the second.

First: CACATGCAAATTATCGTGCGTCTGTATGTGGCATGCTTGTCGGAGTCACCTAGTGCAG
Second: GCCACTAAATTAATCCGGTGATTGATCATGTGTGGAAGCACGGAGTCACCTAGTGCAG
The binding signal of the first is lower: 4230 fluorescence intensity (a.u.) for the first, 54200 fluorescence intensity (a.u.) for the second.

Compared with “ACGGTGTGATTAATTACGTCGCGATCATGTTGTGCTAATCCGGAGTCACCTAGTGCAG”, “TTTAATCACTAATTAATTGTTGATTAGCGGCAAGTGTGACCGGAGTCACCTAGTGCAG” is higher in binding signal: 32500 fluorescence intensity (a.u.) for the first, 63800 fluorescence intensity (a.u.) for the second.

Going from “AGAGAATTGAATTAATCCGTGTGATATATCACTAAAATTCCGGAGTCACCTAGTGCAG” to “ATGATTGAATCCTATAAAATCTTGTGAAATTCCTGTGAAACGGAGTCACCTAGTGCAG”, the binding signal rises from 5900 fluorescence intensity (a.u.) to 52800 fluorescence intensity (a.u.).

First: ATACTAATTACTTAATTAGTGACCAGTGATCACTTGTGTGCGGAGTCACCTAGTGCAG
Second: AGAGATCGAGATTGACACACAACGTGGTTCACGCGTGCGCCGGAGTCACCTAGTGCAG
The binding signal of the first is higher: 45800 fluorescence intensity (a.u.) for the first, 23100 fluorescence intensity (a.u.) for the second.

Compared with “TTTTGATGAAATAAACTATGAAAATCCTGTGAAATTCATGCGGAGTCACCTAGTGCAG”, “TACGTGTGTTGATTTCCGTGACATATGCATAAATTTCTTTCGGAGTCACCTAGTGCAG” is lower in binding signal: 7340 fluorescence intensity (a.u.) for the first, 3870 fluorescence intensity (a.u.) for the second.

Going from “GGAGATTGACACGTTGGTCTACGTGCCTATGCGTGTGTTCCGGAGTCACCTAGTGCAG” to “AATGTTTTAATCACATTGATTAGCAACTAATTAATCTTAGCGGAGTCACCTAGTGCAG”, the binding signal falls from 55600 fluorescence intensity (a.u.) to 47100 fluorescence intensity (a.u.).

Compared with “GATTTGATTTAAATCTTGAATAAATTTAATAAAATCCTATCGGAGTCACCTAGTGCAG”, “TTCATTAATCTCCCGGTGATGGATGAACGGGGAAAAGGGCCGGAGTCACCTAGTGCAG” is lower in binding signal: 10000 fluorescence intensity (a.u.) for the first, 4280 fluorescence intensity (a.u.) for the second.

Going from “GATGTTAAGTTTTGGGCATATGATTGAATTGTCTTATATACGGAGTCACCTAGTGCAG” to “CTGTTTGATTTAGCTTAGGATTATTAGGTGTAAGCTGAAACGGAGTCACCTAGTGCAG”, the binding signal falls from 4180 fluorescence intensity (a.u.) to 3910 fluorescence intensity (a.u.).

Compared with “AACCAATCACGTCGCAGATAAGGCCTGACAGGTGTGCCCCCGGAGTCACCTAGTGCAG”, “CGCGTGTGGTGATTGGCTGGCTCTTTGCCTCATCATGGGCCGGAGTCACCTAGTGCAG” is higher in binding signal: 32700 fluorescence intensity (a.u.) for the first, 34100 fluorescence intensity (a.u.) for the second.

First: TGGATGATTGGTGAGATAGGTGTTCCTTATAATTATAGGGCGGAGTCACCTAGTGCAG
Second: CACAGAATCCTTAATTAATTATATACATATATTGATCATGCGGAGTCACCTAGTGCAG
The binding signal of the first is higher: 54800 fluorescence intensity (a.u.) for the first, 16200 fluorescence intensity (a.u.) for the second.

Compared with “GATATAATTGGTATTATTACTAGGTTGGTGTGATATCCTACGGAGTCACCTAGTGCAG”, “ATAGATTGATTTGATAATTTCCTTGAGAGTAACACATGGGCGGAGTCACCTAGTGCAG” is higher in binding signal: 27400 fluorescence intensity (a.u.) for the first, 65500 fluorescence intensity (a.u.) for the second.

Compared with “TTAATTGATCACATATTAATGGGCAACGCTGTTTTCCATGCGGAGTCACCTAGTGCAG”, “CATATTAATTGTTAAAGTTGTCATCATCCAAATTGTTATACGGAGTCACCTAGTGCAG” is lower in binding signal: 63600 fluorescence intensity (a.u.) for the first, 11100 fluorescence intensity (a.u.) for the second.

Going from “ACATTTGTGATTTTCCTAGGTAATGGTGAGATTTTATAGGCGGAGTCACCTAGTGCAG” to “TCCAAAATCAATCAATTAAAACCCATAGTTATTGTTGACTCGGAGTCACCTAGTGCAG”, the binding signal rises from 3220 fluorescence intensity (a.u.) to 53500 fluorescence intensity (a.u.).

Going from “AGATGCTGCATGGTTGATTGGTTTCAAGTAATTTCATGGGCGGAGTCACCTAGTGCAG” to “CTCCTTACAAATTTTGAAGATAATTTCGTAACACTTGGGGCGGAGTCACCTAGTGCAG”, the binding signal rises from 7340 fluorescence intensity (a.u.) to 7610 fluorescence intensity (a.u.).

First: GAAATTAATTTTAATAGTGTTTTCATATTATTTCCATGCGCGGAGTCACCTAGTGCAG
Second: CTCAAATTATTGTTAAACCTTCATATAAATCGACCCCAATCGGAGTCACCTAGTGCAG
The binding signal of the first is higher: 46500 fluorescence intensity (a.u.) for the first, 7650 fluorescence intensity (a.u.) for the second.

First: ACTGTGACACATGATGAACTGTTTATTTTGCATGATCTATCGGAGTCACCTAGTGCAG
Second: GGCGTATTTCCCAATCATTGTGCGGTCCAAAACCATCGCCCGGAGTCACCTAGTGCAG
The binding signal of the first is lower: 5480 fluorescence intensity (a.u.) for the first, 10000 fluorescence intensity (a.u.) for the second.

First: CTGATGTGATTACGTCTATCCAGTATAATCCCTCTGGTTTCGGAGTCACCTAGTGCAG
Second: TACCTCGCGACTAATTGGGCCTCCACTAACACCTAGATTCCGGAGTCACCTAGTGCAG
The binding signal of the first is higher: 31700 fluorescence intensity (a.u.) for the first, 4340 fluorescence intensity (a.u.) for the second.

Compared with “TGTGAAAATGGATAATTAAGGGATCCCAAAGACCCATAAGCGGAGTCACCTAGTGCAG”, “GTTGAACTTATTCCAATCAAGGATCACGCATTCACGTTCACGGAGTCACCTAGTGCAG” is higher in binding signal: 10800 fluorescence intensity (a.u.) for the first, 14100 fluorescence intensity (a.u.) for the second.

Reference: paper PMC7819943, “Rice protein-binding microarrays: a tool to detect cis-acting elements near promoter regions in rice”
